Source: the supplement of paper PMC12645437, “Orthogonal IMiD-Degron Pairs Induce Selective Protein Degradation in Cells” (ACS Chemical Biology, 2025)
The full ranking holds about 8,300 sequences; the median of “log2 fold change of degron read counts, EGFP-low vs EGFP+ sorted cells (limma voom), compound-induced degradation” is about -1.1, and the highest 2% start at about 3.2. The sample holds the highest values, similar sequences and a random draw of the others, so the mix is not that of the screen.

T1: CRBN, Q96SW2
T1 chain: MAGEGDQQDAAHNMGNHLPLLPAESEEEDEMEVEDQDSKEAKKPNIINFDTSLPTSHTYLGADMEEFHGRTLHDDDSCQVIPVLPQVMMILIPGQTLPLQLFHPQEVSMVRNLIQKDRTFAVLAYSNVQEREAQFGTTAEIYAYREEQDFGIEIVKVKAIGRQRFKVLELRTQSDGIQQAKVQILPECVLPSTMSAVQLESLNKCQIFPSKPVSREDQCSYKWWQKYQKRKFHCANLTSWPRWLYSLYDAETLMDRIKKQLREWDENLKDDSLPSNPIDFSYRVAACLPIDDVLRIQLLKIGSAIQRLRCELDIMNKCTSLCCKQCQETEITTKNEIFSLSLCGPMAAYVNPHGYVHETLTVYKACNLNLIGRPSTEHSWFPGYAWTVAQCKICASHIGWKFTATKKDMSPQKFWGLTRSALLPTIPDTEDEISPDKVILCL


Biological target: T1, CRBN, Q96SW2
Assay: log2 fold change of degron read counts, EGFP-low vs EGFP+ sorted cells (limma voom), compound-induced degradation; higher = more compound-induced degradation of the degron-EGFP fusion; degrons are variants of IKZF1/3 zinc finger 2; compound dose not given here
Details: Jurkat, 18 h
Procedure: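 Pooled library of 8380 IKZF3 ZF2 degron mutants (positions 146-167 varied within the IKZF3 130-189 degron; only the varied core is printed, flanks not printed) fused to EGFP with IRES-mCherry, lentivirally expressed in Jurkat cells. mCherry+ cells were treated with one IMiD compound for 18 h (dose not stated) and FACS-sorted into EGFP-low and EGFP+ populations. Degron sequences were counted by NGS, and log2FC (EGFP-low vs EGFP+) was estimated by limma voom over 3 biological replicates.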

[1] = compound: compound 19 (5-tert-butyl-thalidomide)
[2] = compound: compound 22 (5-morpholino-thalidomide)
[3] = compound: compound 33 (diphenyl IMiD analogue)
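Further: pooled lentiviral library of zinc finger degron-EGFP fusions in mCherry-positive Jurkat cells, FACS-sorted after compound exposure, with degron abundance counted by next-generation sequencing.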

Row | Sequence | log2 fold change of degron read counts [1] | log2 fold change of degron read counts [2] | log2 fold change of degron read counts [3] | log2 fold change of degron read counts (compound: thalidomide)
1 | FGCEQCGAKFTQKGNLLRHIKL [46F_47G_49E_50Q_52G_53A_54K_55F_67L_, Q9UKT9] | 0.32 | -2.26 | -2.15 | -0.779
2 | FLCPVCGAEFTQKGNLLRHIKL [46F_47L_49P_50V_52G_53A_54E_55F_67L_, Q9UKT9] | -0.14 | -1.09 | 1.21 | 1.24
3 | FCCPQCGANFTQKGNLLRHIKL [46F_47C_49P_50Q_52G_53A_54N_55F_67L_, Q9UKT9] | -0.811 | -1.28 | 0.128 | -0.853
4 | FMCNQCGHWFTQKGNLLRHIKL [46F_47M_49N_50Q_52G_53H_54W_55F_67L_, Q9UKT9] | -2.24 | -2.49 | -2.26 | -2.73
5 | FDCNQCGANFTQKGNLLRHIKL [46F_47D_49N_50Q_52G_53A_54N_55F_67L_, Q9UKT9] | -2.41 | -2.24 | -2.07 | -2.31
6 | FNCEICGARFTQKGNLLRHIKL [46F_47N_49E_50I_52G_53A_54R_55F_67L_, Q9UKT9] | 2.49 | 0.909 | -0.686 | 0.645
7 | FKCEICGARFTQKGNLLRHIKL [46F_47K_49E_50I_52G_53A_54R_55F_67L_, Q9UKT9] | -1.5 | -3.6 | -3.25 | -1.17
8 | FSCEICGARFTQKGNLLRHIKL [46F_47S_49E_50I_52G_53A_54R_55F_67L_, Q9UKT9] | 3.25 | 2.89 | 0.489 | 2.12
9 | FSCEICGALFTQKGNLLRHIKL [46F_47S_49E_50I_52G_53A_54L_55F_67L_, Q9UKT9] | 0.851 | 0.0276 | 2.41 | -0.115
10 | FGCEICGARFTQKGNLLRHIKL [46F_47G_49E_50I_52G_53A_54R_55F_67L_, Q9UKT9] | 3.15 | 2.26 | -0.576 | 1.48
11 | FCCEICGARFTQKGNLLRHIKL [46F_47C_49E_50I_52G_53A_54R_55F_67L_, Q9UKT9] | 3.25 | 3.01 | 1.66 | 3.08
12 | FDCPICGREFTQKGNLLRHIKL [46F_47D_49P_50I_52G_53R_54E_55F_67L_, Q9UKT9] | -1.43 | -1.65 | -0.206 | 0.273
13 | FQCPICGHKFTQKGNLLRHIKL [46F_47Q_49P_50I_52G_53H_54K_55F_67L_, Q9UKT9] | -1.95 | -1.73 | -1.82 | 0.342
14 | FDCDICGATFTQKGNLLRHIKL [46F_47D_49D_50I_52G_53A_54T_55F_67L_, Q9UKT9] | -0.229 | -1.86 | -1.66 | -1.78
